Assay results taken from PubChem BioAssay (NCI).
This is part of a sample that, as a whole, favours compounds with a hit. Of some 83,000 tested, about 20% had one in any assay.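 Activity criterion: percent growth below 10, measured after cells in 96-well plates were exposed to a single compound concentration for 48 hours.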 Active and inactive are the calls of the source.

Test system: HL-60(TB) leukemia
Assay: NCI-60 one-dose screen, 48 h (100 = growth as untreated, 0 = no growth, -100 = all killed)
Settings: 10 µM unless noted
Method: Growth inhibition of the HL-60(TB) human tumor cell line is measured as a screen for anti-cancer activity. Cells are grown in 96 well plates and exposed to the test compound for 48 hours. Compounds are tested at a single concentration, which is 10^-5 M for most compounds. The reported endpoint is percent growth (GI% or GIPRCNT), where numbers from 0 - 100% represent growth inhibition, and numbers from -100% - 0 represent cell death. For example, a value of 40 represents 60% growth inhibition. A value of 0 means no net growth occurred over the course of the experiment. A value of -40 indicates 40% of cells at the beginning of the experiment died by the end of the experiment. A value of -100 means all cells are dead at the end of the experiment.
NCI-60 Human Tumor Cell Lines Screen was performed using the standard one-dose NCI protocol, which is described in more detail at https://dtp.cancer.gov/discovery_development/nci-60/default.htm.
Compounds with GIPRCNT values below 10 were considered active. Activity score was based on GIPRCNT using the following formula: […]
Score is 0 for GIPRCNT values of 100 or above, 50 for GIPRCNT values of 0, and 100 for GIPRCNT values of -100.

**Q.** For Cc1ccc2c(c1)nc(-c1ccccc1)n2CC(=O)N=Nc1c(O)[nH]c2ccc(Br)cc12, which growth is on record?
**A.** 7.86% (active)

**Q.** Which growth does the source give for CCN1C(=O)N(CC)C2NNC(Sc3c(C(=O)O)c4ccccc4n(CCC(C)C)c3=O)=NC21 (stereo not given) here?
**A.** -48.1% (active)

**Q.** Which growth does the source give for CCCCCCCS(=O)(=O)N1CCCC(C(=O)Nc2nc3ccc(NC(=O)c4ccc(F)c(OC)c4F)cc3s2)C1 (stereo not given) here?
**A.** 66.7% (inactive)

**Q.** O=S(=O)(Nc1ncccn1)c1ccc(-n2c(-c3ccccc3)nc(-c3ccccc3)c2-c2ccccc2)cc1 was tested. Which growth did it give?
**A.** 95.5% (inactive)

**Q.** COc1cccc(O)c1/C=C1\SCc2cc3c(OC)cccc3[o+]c21 was tested. Which growth did it give?
**A.** 100% (inactive)

**Q.** Which growth does the source give for Cc1ccc2nc(NC(=O)Nc3cccc(Cl)c3)sc2c1 here?
**A.** 95.7% (inactive)

**Q.** For CCCCCCCCc1ccc(C(=O)Nc2ccc(C)c(OP(=O)(O)O)c2)cc1, which growth is on record?
**A.** 78.4% (inactive)

**Q.** Which growth does the source give for Cc1ccc(C(=O)Nc2cc(-c3ccncc3)cc(C(F)(F)F)c2)cc1C#Cc1cnc2cccnn12 here?
**A.** 16.8% (inactive)

**Q.** How did the growth turn out when COc1cc(/C=C/C(=O)c2cc(OC)c(OC)c(OC)c2)ccc1Oc1nc(Nc2ccc(F)cc2)nc(N(C)C)n1 was run?
**A.** -7.15% (active)

**Q.** Which growth does the source give for NS(=O)(=O)c1ccc(N=Nc2c(O)n(CC(=O)Nc3ccccc3)c3ccccc23)cc1 here?
**A.** 48.7% (inactive)

**Q.** How did the growth turn out when CC(=O)Nc1ccc(-n2cnc3cc(-c4ccc(O)cc4)ccc32)cc1F was run?
**A.** -10.2% (active)

**Q.** CC12OOC(C)(OO1)C2CCC(=O)NCCNc1ccnc2cc(Cl)ccc12 (stereo not given) was tested. Which growth did it give?
**A.** 88.9% (inactive)

**Q.** With O=C(N/N=C/c1ccc(B(O)O)o1)c1[nH]c2ccc(Br)cc2c1-c1ccccc1 as the compound, how does the growth read?
**A.** -29.3% (active)

**Q.** Which growth does the source give for Cc1ccc(C2CC(c3ccc(NC(=S)Nc4ccccc4)cc3)=NN2c2ccc(S(N)(=O)=O)cc2)cc1 (stereo not given) here?
**A.** 8.89% (active)

**Q.** CN1C(=O)/C(=C/c2ccc3ncsc3c2)NC1=NC12CC3CC(CC(O)(C3)C1)C2 was tested. Which growth did it give?
**A.** -16.6% (active)

**Q.** For CCCCCCCCCCCCCCCCCC(=O)Nc1ccc(OC)cc1, which growth is on record?
**A.** 90.3% (inactive)

**Q.** How did the growth turn out when CCCCc1c(Nn2cnnn2)no[n+]1[O-] was run?
**A.** 37.9% (inactive)

**Q.** How did the growth turn out when COc1ccc2nc(Cl)c(-c3cc(-c4ccccc4)nc(N)n3)cc2c1 was run?
**A.** -37.5% (active)

**Q.** Which growth does the source give for O=C(NO)c1ccc(CNC(=O)[C@H]2Cc3c([nH]c4ccccc34)[C@H](c3ccccc3)N2)cc1 here?
**A.** 0.371% (active)

**Q.** O=C(Nc1ccc(Br)cc1)Nc1ccc(-c2ccc3c(c2)NC(=O)/C3=C\c2ccc[nH]2)cc1 was tested. Which growth did it give?
**A.** 33.4% (inactive)

**Q.** With CN1C(=O)C(O)(CC(=O)c2cc3ccccc3oc2=O)c2ccccc21 (stereo not given) as the compound, how does the growth read?
**A.** 84.4% (inactive)

**Q.** Nc1nc(-c2ccccc2)cc(-c2cc3ccccc3nc2Cl)n1 was tested. Which growth did it give?
**A.** 51.6% (inactive)

**Q.** COc1ccc(NCc2cn(-c3ccc(C(=O)O)cc3)nc2-c2ccc(F)cc2)cc1C(F)(F)F was tested. Which growth did it give?
**A.** 49.9% (inactive)

**Q.** O=C(NN1C(=O)/C(=C/C=C/c2ccc([N+](=O)[O-])o2)SC1=S)c1cccc(O)c1 was tested. Which growth did it give?
**A.** -2.32% (active)

**Q.** How did the growth turn out when C=C1CC[C@@H]2[C@]3(C)COC(c4cn[nH]c4-c4cccc(Br)c4)O[C@@H]3CC[C@@]2(C)[C@@H]1C/C=C1/C(=O)OCC1O (stereo not given in full) was run?
**A.** -16.3% (active)

**Q.** With Cc1[nH]nc2ccc3nc(-c4cnn(CCO)c4)c4c(c3c12)CCCC4 as the compound, how does the growth read?
**A.** 36.9% (inactive)

**Q.** O=c1oc2ccc(-c3ccc(F)cc3F)cc2c(=O)n1-c1ccc(F)c(Cl)c1 was tested. Which growth did it give?
**A.** -40.3% (active)

**Q.** How did the growth turn out when O=C(Nc1nc2ccc([N+](=O)[O-])cc2s1)Nc1cc(Cl)ccc1I was run?
**A.** -47.7% (active)

**Q.** For CN(C)c1nc(NCCNS(=O)(=O)c2ccc(C3=Nc4c(N)nc(N)nc4NC(c4ccc(Cl)cc4)C3)cc2)nc(N2CCOCC2)n1 (stereo not given), which growth is on record?
**A.** 28.1% (inactive)

**Q.** Which growth does the source give for O=[N+]([O-])c1ccc(/C=C/c2nc3ccccc3n3c(=S)[nH]nc23)cc1 here?
**A.** 79.1% (inactive)

**Q.** Which growth does the source give for O=C(COc1ccc(NC(=O)Nc2ccc(Cl)c(Cl)c2)cc1)N=Nc1c(O)[nH]c2ccc(Br)cc12 here?
**A.** -27.2% (active)

**Q.** C=CC(=O)N1CCN(c2ccc3nc4c(nc3c2C(F)(F)F)C(=O)c2ncccc2C4=O)CC1 was tested. Which growth did it give?
**A.** -24.7% (active)

**Q.** N#Cc1c(NC(=O)c2ccc(C(O)(C(F)(F)F)C(F)(F)F)cc2)sc2c1CCC(=O)C2 was tested. Which growth did it give?
**A.** -23.4% (active)

**Q.** For Cc1nc(Nc2nc(C)c3ccc(OCCN4CCOCC4)cc3n2)[nH]c(=O)c1C, which growth is on record?
**A.** 2.88% (active)

**Q.** COc1cnc2c(c1)C(=O)c1c-2n(CCCNC(C)C)c(=O)c2cc(OC)c(OC)cc12 was tested. Which growth did it give?
**A.** 62.8% (inactive)

**Q.** With CC1=NN(C2=NC(=O)C(CC(=O)Nc3ccccc3C(F)(F)F)S2)C(c2ccc(N(C)C)cc2)C1 (stereo not given) as the compound, how does the growth read?
**A.** 10.7% (inactive)

**Q.** How did the growth turn out when Cc1cc2nc3c([nH]c2cc1C)c1ccc(=O)cc1n3CCN(C)C was run?
**A.** 16.8% (inactive)

**Q.** How did the growth turn out when COc1cc(-c2ccc(/C=N/NC(=O)c3[nH]c4ccc(Br)cc4c3-c3ccccc3)s2)cc(OC)c1OC was run?
**A.** 99% (inactive)

**Q.** Which growth does the source give for COc1c(F)ccc(C(=O)Nc2ccc3nc(NC(=O)C4CCCN(S(=O)(=O)c5ccc(Br)s5)C4)sc3c2)c1F (stereo not given) here?
**A.** 80.6% (inactive)

**Q.** With O=C(CSc1nnc(-c2ccc(-c3nc4ccccc4[nH]3)cc2)o1)Nc1ccc(Cl)cc1 as the compound, how does the growth read?
**A.** 37.6% (inactive)
